Among the data in PubChem BioAssay (NCI) are growth inhibition values, retold here.

The panel holds about 79,000 compounds, 15% with a hit somewhere; the sample as a whole holds those more often. A number with no mark means an inactive call. The source made the active and inactive calls. No stated cut-off is given here; in the data, active means growth inhibition above about 70%; inactive means the rest.

Test [1] is described as follows: NCI Yeast Anticancer Drug Screen. Data for the rad50 strain (AID 155).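 Further: 0% = growth of vehicle-only cultures of the same strain.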 The note with it: S. cerevisiae rad50 strain growth inhibition, stronger effect = higher value; at 50.0 µM unless noted. The method, boiled down:
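Genetically altered yeast (DNA repair pathway); compound treatment; growth inhibition vs vehicle ctrl.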

Test [2] is described as follows: NCI Yeast Anticancer Drug Screen. Data for the mec2-1 strain (AID 157). The note with it: S. cerevisiae mec2-1 strain, stronger effect = higher value; at 50.0 µM unless noted. An outline of the steps: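 Vehicle-treated cultures served as reference for growth inhibition of compound-exposed mec2-1 yeast.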
A short description of test [3]: NCI Yeast Anticancer Drug Screen. Data for the sgs1 mgt1 strain (AID 161).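 Further: 0% = growth of cultures given vehicle only.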 The note with it: S. cerevisiae sgs1 mgt1 strain, stronger effect = higher value; at 50.0 µM unless noted. An outline of the steps:
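Inhibition of yeast growth, normalised to vehicle-treated controls, is reported for a strain bearing genetic alterations in DNA damage repair.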

Test [4] can be described thus: NCI Yeast Anticancer Drug Screen. Data for the cln2 rad14 strain (AID 165).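 Further: 0% = growth equal to vehicle treated cultures.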 The note with it: S. cerevisiae cln2 rad14 strain, stronger effect = higher value; at 50.0 µM unless noted. The method, boiled down: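 Each compound was tested on cln2 rad14 yeast. Inhibition of growth was calculated against vehicle-exposed controls.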
A short description of test [5]: NCI Yeast Anticancer Drug Screen. Data for the bub3 strain (AID 167). The note with it: S. cerevisiae bub3 mutant strain, stronger effect = higher value; at 50.0 µM unless noted. The method, boiled down: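 Yeast carrying a defined mutation is treated with each compound, and growth is compared with that of vehicle-exposed cells to give inhibition.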
Test [6] is described as follows: NCI Yeast Anticancer Drug Screen. Data for the mlh1 rad18 strain (AID 175). The note with it: S. cerevisiae mlh1 rad18 strain growth inhibition, stronger effect = higher value; at 50.0 µM unless noted. An outline of the steps:
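Vehicle-treated cultures served as the reference for growth inhibition in a yeast strain carrying DNA damage repair alterations exposed to each compound.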

For `COc1ccc2cc(N3CCCC3)ccc2c1`, the growth inhibition is 7.8% in test [1]; -7.35% in test [2]; 6.15% in test [3]; -14.8% in test [4]; -7.55% in test [5]; -37.8% in test [6].
As to `COc1ccccc1N=Nc1c(O)n(-c2ccccc2OC)c(=S)n(-c2ccccc2)c1=O`, the growth inhibition in test [1] is 40.8%; in test [2] it was -3.45%; in test [3], 31.9%; in test [4], -13.4%; in test [5] it was -2.5%; in test [6], 16.9%.
Regarding `CC(C)(CBr)CC(=O)NC1CCCCC1`, the growth inhibition in test [1] was -22%; in test [2], 5.8%; in test [3] it was 3.3%; in test [4], 1.8%; in test [5] it was 10.2%; in test [6], 50%.
Take `COC(=O)C(C)(N=Cc1ccccc1)c1ccccc1` (stereo unspecified): the growth inhibition is -34.2% in test [1]; -30.9% in test [2]; 6.7% in test [3]; 17.4% in test [4]; -9.75% in test [5]; 0.6% in test [6].
Turning to `CCOC(=O)C(=CNC(=S)Nc1c(CC)cccc1CC)C(=O)OCC`, the growth inhibition in test [1] is -26.2%; in test [2] it was -38.4%; in test [3] it was -2.9%; in test [4], 4.65%; in test [5], -5.15%; in test [6], -59.9%.
For `COc1ccc(NC(=S)N/N=C(\C)c2ccccn2)cc1`, the growth inhibition was 81.5% (active) in test [1]; 91.8% (active) in test [2]; 94% (active) in test [3]; 35.4% in test [4]; 80.1% (active) in test [5]; 84.8% (active) in test [6].
For `COc1ccc(C=NCC(OC)OC)cc1OCc1ccccc1`, the growth inhibition was -14.9% in test [1]; 7.15% in test [2]; 14% in test [3]; -16.4% in test [4]; -3.05% in test [5]; 12.4% in test [6].
As for `COc1ccc(OCc2ccc(OC)c(OC)c2)cc1`, the growth inhibition in test [1] was 7.2%; in test [2] it was -3.7%; in test [3] it was -11.2%; in test [4] it was -10.7%; in test [5], -8.15%; in test [6], -7.35%.
On to `CCN(CC)/N=C/c1cc([N+](=O)[O-])ccc1O`, for which the growth inhibition is 24.9% in test [1]; 5.4% in test [2]; -6.85% in test [3]; -50.9% in test [4]; 2.9% in test [5]; 15.7% in test [6].
As to `CCC1NC(=O)C1NC(=O)OC` (stereo unspecified), the growth inhibition is 23.6% in test [1]; -1.15% in test [2]; 22.6% in test [3]; 0.55% in test [4]; 12.6% in test [5]; 22.8% in test [6].
Take `Cc1c2n(c(=O)[nH]c1=O)C1OC(CO)C(O2)C1N=[N+]=[N-]` (stereo unspecified): the growth inhibition was -11.1% in test [1]; -17.6% in test [2]; -27.2% in test [3]; -7.55% in test [4]; -9.65% in test [5]; -34.6% in test [6].
Consider `CCCCC/C([O-])=C1/C(=O)N(c2ccccc2)N=C1C.CCCCC/C([O-])=C1/C(=O)N(c2ccccc2)N=C1C.[Cu+2]`, for which the growth inhibition in test [1] is 2.1%; in test [2] it was 0.75%; in test [3], -13.7%; in test [4], -6.1%; in test [5], -2.75%; in test [6] it was 7.75%.
Consider `NC(=S)Cc1ccncc1`, for which the growth inhibition in test [1] was 12.8%; in test [2], 6.15%; in test [3], 3.45%; in test [4], 1.15%; in test [5], 5.55%; in test [6], 2.65%.
Turning to `c1cc2c(cc1CSCc1c(CSCc3ccc4c(c3)OCO4)c(CSCc3ccc4c(c3)OCO4)c(CSCc3ccc4c(c3)OCO4)c(CSCc3ccc4c(c3)OCO4)c1CSCc1ccc3c(c1)OCO3)OCO2`, the growth inhibition in test [1] is -0.95%; in test [2], -8.65%; in test [3], -1.4%; in test [4], -39%; in test [5], 2.55%; in test [6], 9.3%.
For the molecule `O=Nc1c(O)c2ccccc2[nH]c1=O`, the growth inhibition in test [1] is 15.6%; in test [2] it was 33.6%; in test [3] it was 34.6%; in test [4], 24.9%; in test [5] it was 57.5%; in test [6], 30.4%.
On to `COc1cc2c(cc1OC)C(=O)/C(=C/c1cc(OC)c(OC)c(OC)c1)C2`, for which the growth inhibition was -33.8% in test [1]; -35.5% in test [2]; -69.8% in test [3]; -38.6% in test [4]; -12.8% in test [5]; -69% in test [6].
`CC(C#N)C(=O)O` (stereo unspecified): the growth inhibition in test [1] was -3.55%; in test [2], -5.85%; in test [3] it was -15.7%; in test [4], -8.15%; in test [5] it was -8.15%; in test [6], -18.5%.
For `CC1C2=C(CC(C)(C)CC2=O)NC2=C1C(=O)CC(C)(C)C2`, the growth inhibition is -7.3% in test [1]; -26.1% in test [2]; -8.55% in test [3]; -9.85% in test [4]; -7.4% in test [5]; -3.4% in test [6].
As to `CCOC(=O)Cn1c(=O)[nH]c(=O)c2c1ncn2Cc1ccccc1`, the growth inhibition in test [1] was 32.9%; in test [2] it was -2.35%; in test [3] it was -3.1%; in test [4] it was 13.2%; in test [5], 30.2%; in test [6], 25.7%.
Take `COC1OC(COC(=O)c2ccc([N+](=O)[O-])cc2)C2SC12` (stereo unspecified): the growth inhibition in test [1] was 9.5%; in test [2], -9.1%; in test [3], 1.8%; in test [4] it was -27.6%; in test [5] it was 6.7%; in test [6], 2.65%.
Turning to `CC(=O)Nc1ccc2ccccc2c1[N+](=O)[O-]`, the growth inhibition is -11.1% in test [1]; -14.4% in test [2]; -17.4% in test [3]; -64.5% in test [4]; -35.8% in test [5]; 15.7% in test [6].
